Bioassay records (PubChem BioAssay)
LASV entry inh – Lassa virus entry inhibition. Lassa virus pseudotype entry inhibition, cell reporter. 300,000 compounds, 1.2% hits. Potency, µM (top dose mostly 37.9 µM), actives largely listed as inhibitors; calls by dose curve; tested in HEK293 cells; further: nearly all actives have a fitted effect of over 50% in size
HCV inh – blocks hepatitis C virus | Huh7.5.1 HCVcc-Cre infection, luciferase reporter, 44 h | Potency, µM (series often up to 41.8 µM), most hits filed as inhibitors | 340,000 compounds, 3.4% hits | AID 651820; active means well fitted inhibition curve with a large enough effect; inconclusive means small, poorly fitted or top-dose-only effect, or another doubt; inactive means no such curve, though single readings can be large or run the other way
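Compounds are dispensed onto cells plated 4 h earlier at 1,000 per well, with HCVcc-Cre virus (about 0.5 moi) added next. Following 44 h of culture, luminescent signal is measured for 15 sec after 15 min with substrate at room temperature.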
HCMV antiviral – inhibitors of human cytomegalovirus; AID 1259415; activity change, negative = inhibition, % at 57.5 µM; 410,000 compounds, 4.5% hits; HFF cells, HCMV-luciferase reporter, 72 h; hits give low values; in the data active means activity change below about -60%; inconclusive means no clear call, values can overlap the other calls; inactive means above about -39%
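Human foreskin fibroblasts infected with luciferase-reporter HCMV at MOI 1 PFU/cell, compounds at two doses. Luciferase measured 72 h post infection; normalized to buffer-only basal and Salinomycin (10uM) controls.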
FMDV antiviral – foot and mouth disease virus antiviral activity; FMDV antiviral cell-based qHTS; Potency, µM (doses to about 57.9 µM), hits mostly inhibitors; 410,000 compounds, 1.2% hits; calls by dose curve; tested in HEK293T cells; further: read-out not given here; nearly all actives have a fitted effect of over 45% in size
MARV entry inh – Marburg virus entry inhibition. Potency, µM (top dose mostly 37.8 µM), hits mostly inhibitors. AID 540276. 300,000 compounds, 1.8% hits. Marburg virus pseudotyped entry inhibition, cell reporter; calls by dose curve; tested in HEK293 cells
Of the large screens only hits and unclear results are named; the others gave an inactive call. Most compounds without a hit are left out; they make up all but 7.9% or so of the library.

Cc1cc(C)cc(C(=O)NCC(c2ccc(N(C)C)cc2)N2CCCC2)c1 (stereo not given)	LASV entry inh inconclusive (no result: HCV inh, MARV entry inh)
CCOc1nc(-c2ccccc2)ccc1-c1noc(COC)n1	LASV entry inh inconclusive, HCV inh 10µM
CN(Cc1ccc(Cl)c(Cl)c1)C(=O)C1CSC2(C)CCC(=O)N12 (stereo not given)	HCMV antiviral -82 (no result: LASV entry inh, MARV entry inh)
CCN(CC)S(=O)(=O)c1ccc2c(c1)N(CC(=O)NCCCN1CCN(c3cc(C)ccc3C)CC1)C(=O)CO2	LASV entry inh inconclusive, HCMV antiviral -99.5 (no result: HCV inh, MARV entry inh)
CNC(=S)N/N=C1\C(=O)c2cccc3cccc1c23	HCMV antiviral -106.4
O=C(Nc1ccc2ccccc2c1)C(=O)c1ccccc1F	none (no result: LASV entry inh, HCV inh, FMDV antiviral, MARV entry inh)
CCCCN(CC)CCCNC(=O)c1cc2c(=O)[nH]c3ccccc3c2s1	HCV inh inconclusive, HCMV antiviral inconclusive, MARV entry inh 7.08µM
Cc1ccc([C@@H]2CC=C(C(=O)O)CN2S(=O)(=O)c2ccc(C)cc2)cc1	none (no result: LASV entry inh, MARV entry inh)
Cc1cc(C)nc(NNS(=O)(=O)c2ccc(Cl)cc2)n1	HCMV antiviral -60.6, MARV entry inh inconclusive
CCOc1ccc(NS(=O)(=O)c2ccc3[nH]c4c(c3c2)CCCCC4)cc1	HCMV antiviral -103 (no result: HCV inh, MARV entry inh)
CCNC(=S)N1N=C2c3ccccc3CCC2C1c1ccc(F)cc1 (stereo not given)	LASV entry inh inconclusive, HCV inh inconclusive, FMDV antiviral inconclusive, MARV entry inh inconclusive
O=S(=O)(Nc1cccc(Cl)c1)c1ccc2[nH]c3c(c2c1)CCCCCC3	LASV entry inh inconclusive (no result: HCV inh, MARV entry inh)
CC1CC2=C(NC(=S)NC2c2cccc(F)c2)/C(=C/c2cccc(F)c2)C1 (stereo not given)	HCV inh 10µM, FMDV antiviral inconclusive, MARV entry inh inconclusive (no result: LASV entry inh)
Cc1[nH]nc(-c2ccc(O)cc2O)c1Oc1ccccc1	LASV entry inh inconclusive, HCV inh inconclusive, MARV entry inh inconclusive (no result: FMDV antiviral)
CNc1nc(-c2ccc3c(c2)CCN3C(=O)CC(C)(C)C)c(C)s1	none (no result: LASV entry inh, MARV entry inh)
O=C(Nc1ccc(OC(F)(F)F)cc1)C1CCN(S(=O)(=O)c2ccc3[nH]c(=O)ccc3c2)CC1	FMDV antiviral inconclusive (no result: HCV inh, MARV entry inh)
CSc1nc(C(=O)N2CCOc3ccc(CN4CCN(Cc5ccccn5)CC4)cc3C2)cs1	none (no result: LASV entry inh, HCV inh, HCMV antiviral, MARV entry inh)
CN(C)C(CNC(=O)c1ccccc1OCc1ccc(Cl)cc1)c1ccco1 (stereo not given)	LASV entry inh inconclusive, HCV inh 17.8µM, MARV entry inh inconclusive
CC(C)CC[n+]1ccccc1/C=C/c1ccc(N(C)C)cc1	LASV entry inh inconclusive, HCV inh 5.01µM, HCMV antiviral -102.3, FMDV antiviral inconclusive, MARV entry inh inconclusive
COc1ccc(CCN(C)C(=O)c2cnn(-c3nccc(-c4ccc(C)o4)n3)c2C)cc1OC	none (no result: LASV entry inh, HCV inh, HCMV antiviral, MARV entry inh)
CCCCN(C)C(=O)CSc1nc2ccccc2nc1Cc1ccc(C)cc1	none (no result: HCV inh, MARV entry inh)
COc1cc2c(cc1OC)C1[C@H]3C(=CC[C@H]1OC2O)CCN3C (stereo not given in full)	HCMV antiviral -103 (no result: LASV entry inh, MARV entry inh)
C(=N\Nc1nc2ccccc2[nH]1)/c1ccncc1	LASV entry inh inconclusive, MARV entry inh inconclusive
O=C(CN1C(=O)COc2ccc(S(=O)(=O)N3CCCCCC3)cc21)Nc1cccc(Cl)c1	HCMV antiviral -72.0 (no result: HCV inh, MARV entry inh)
CCN1C(=O)c2ccccc2Sc2ccc(NC(=O)Nc3cccc([N+](=O)[O-])c3C)cc21	FMDV antiviral inconclusive (no result: HCV inh, MARV entry inh)
Cc1ccc2[nH]c(=O)c3cc(C(=O)N(C)c4ccc(C)c(C)c4)sc3c2c1	HCMV antiviral -60.6, FMDV antiviral inconclusive (no result: LASV entry inh, MARV entry inh)
Nc1ncc(Br)nc1NC1CCOCC1	none (no result: LASV entry inh, HCV inh, FMDV antiviral, MARV entry inh)
Nc1c(C(=O)c2ccccc2)sc2nsc(SCCN3CCCC3)c12	LASV entry inh 6.31µM, HCV inh inconclusive, HCMV antiviral -90.8, MARV entry inh inconclusive
Cc1onc(-c2ccccc2)c1C(=O)c1c[nH]c(C(=O)NCc2ccccn2)c1	LASV entry inh inconclusive, HCV inh 10µM, HCMV antiviral inconclusive, FMDV antiviral inconclusive
CCN1CCN(S(=O)(=O)c2ccc(Cl)c(C(=O)Nc3ccccc3N3CCCCC3)c2)CC1	LASV entry inh inconclusive, HCV inh 12.6µM, MARV entry inh 11.2µM
O=C(COC(=O)CCC(=O)c1cccs1)NC1CCCCC1	none (no result: LASV entry inh, MARV entry inh)
O=C(COC(=O)CC(c1ccccc1)c1ccccc1)NCc1ccccc1	LASV entry inh 12µM, FMDV antiviral inconclusive
CCOc1nc(-c2ccccc2)ccc1-c1noc(-c2ccc(C)cc2)n1	none (no result: HCV inh)
CCOCCCNC(=O)Cn1nc(CC)n2c(cc3c(OC)cccc32)c1=O	none (no result: LASV entry inh, HCV inh)
NC(=O)CCN1CC(c2cc(Cl)c(N)c(Cl)c2)=CC1=O	none (no result: LASV entry inh, HCV inh, FMDV antiviral, MARV entry inh)
C#CCOCCOCCOCCNc1nc(N2CCN(C(=O)CCCCCCCCCCNC(=O)[C@H](CO)n3cc(CCCSC)nn3)CC2)nc(N2CCN(C(=O)CCCCCCCCCCNC(=O)[C@H](CO)n3cc(CCCSC)nn3)CC2)n1	HCMV antiviral -71 (no result: LASV entry inh, MARV entry inh)
O=C(CN1CCCCC1)NC(=O)NC1CCCC1	MARV entry inh inconclusive
Cc1ccc(-c2csc(=Nc3cccnc3)n2CCCN2CCCC2=O)cc1C	HCV inh inconclusive, HCMV antiviral inconclusive, FMDV antiviral inconclusive
C=CC[C@H]1CC(C)=C[C@H](CC=C)N1C(=O)c1cc(COc2ccccc2SC)on1	LASV entry inh inconclusive, HCV inh 12.6µM, FMDV antiviral inconclusive
CCOc1ccc(Oc2c(/C=N/NC(=O)COc3ccccc3OC)c(C)nn2-c2ccccc2)cc1	LASV entry inh inconclusive, HCV inh 12.6µM, MARV entry inh inconclusive
COc1ccc(-c2cn(CC[C@@H]3CC[C@H](NC(=O)Cc4ccccn4)[C@@H](CO)O3)nn2)cc1	none (no result: LASV entry inh, HCV inh, MARV entry inh)
Cc1ccc(NC(=O)c2sc(=S)n(-c3cc(C)ccc3F)c2N)cc1	HCMV antiviral -62.6
COc1ccc(/C=C/C(=O)N2CCc3c(cnc(C)c3CNC(=O)c3ccsc3)C2)cc1OC	none (no result: LASV entry inh, HCV inh, HCMV antiviral, MARV entry inh)
CCc1nc2ccc(C(=O)N3CCN(C)CC3)cn2c1N(CCC(C)C)CCN(C)C	HCMV antiviral -72.3 (no result: LASV entry inh, HCV inh, MARV entry inh)
Cc1ccc(-c2csc(=Nc3cccnc3)n2CCCn2ccnc2)cc1C	LASV entry inh inconclusive, HCV inh inconclusive, HCMV antiviral -94.7, FMDV antiviral 15.8µM, MARV entry inh inconclusive
COCCn1c(-c2ccccc2)csc1=Nc1cccnc1	HCV inh 8.91µM, FMDV antiviral inconclusive, MARV entry inh inconclusive
CCCCNC(=S)N/N=C1\C(=O)c2cccc3cccc1c23	none
CS(=O)(=O)N1CCC2(CCN(C(=O)Nc3cccc(F)c3)CC2)CC1	none (no result: LASV entry inh, HCV inh, HCMV antiviral, MARV entry inh)
N#Cc1c(N)nc(SCc2ccncc2)c(C#N)c1-c1cccs1	LASV entry inh inconclusive, HCV inh 0.562µM, HCMV antiviral inconclusive, FMDV antiviral 15.8µM, MARV entry inh inconclusive
